Reference: PubChem BioAssay (NCI)
About 83,000 compounds went through this panel and 20% of them were active in at least one assay; those are over-represented in the sample as a whole.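 Assay: single dose, 48 h. Readout: percent growth (0 = no net growth; negative = cell death). Active: <10.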 Calls of active or inactive are those of the source.

The compounds below were run on HCT-15 colon (assay: NCI-60 one-dose screen, 48 h (100 = growth as untreated, 0 = no growth, -100 = all killed)). Settings: 10 µM unless noted.

Row | SMILES | growth
1 | C=C1CC[C@@H]2[C@]3(C)COC(c4cn[nH]c4-c4ccc(Br)cc4)O[C@@H]3CC[C@@]2(C)[C@@H]1C/C=C1/C(=O)OCC1O (stereo partly specified) | -62.6% (active)
2 | Cc1cnc(C(=O)NNc2nc3cc(F)ccc3n3c(C(=O)N4CC5CC(C4)N5)ccc23)cn1 | 32.4% (inactive)
3 | CCCSc1nc(Nc2ccc(S(N)(=O)=O)cc2)c(C#N)c(-c2cc(OC)c(OC)c(OC)c2)n1 | 15.3% (inactive)
4 | C=C1CCC2C3(C)COC(c4ccccc4)OC3CCC2(C)C1CC(NCc1ccccc1)C1=CCOC1=O (stereo unspecified) | 87.1% (inactive)
5 | C=C1CC[C@@H]2[C@]3(C)COC(c4ccccc4)O[C@@H]3CC[C@@]2(C)[C@@H]1C/C=C1/C(=O)OCC1OC(C)=O (stereo partly specified) | -87.3% (active)

The compounds below were run on HT29 colon in the same assay as above. Settings: 10 µM unless noted.

Row | SMILES | growth
6 | O=C(COc1ccc(NC(=O)Nc2ccc(Cl)cc2)cc1)N/N=C/c1ccccc1 | -87.4% (active)
7 | COc1cc(/C=C/C(=O)c2ccccc2)ccc1Oc1nc(Nc2ccc(F)cc2)nc(N(C)C)n1 | 14.5% (inactive)
8 | CN(C)CCCNC(=O)c1cc(NC(=O)c2cc(NC(=O)c3ccc(/C=C/c4ccccc4)cc3)cn2C)cn1C | 2.73% (active)
9 | COc1ccc(C(=O)/C=C/c2ccc(Oc3nc(Nc4ccc(F)cc4)nc(N(C)C)n3)c(OC)c2)cc1 | 59% (inactive)
10 | CN(C)CCOc1ccc(C(=O)C2[C@H](c3ccc(Cl)cc3)[C@@H](c3ccccc3)NC23C(=O)Nc2ccc(Br)cc23)cc1 (stereo partly specified) | -85.7% (active)
11 | COc1ccc(-c2ccc(SCC(=O)NCCc3ccc(S(N)(=O)=O)cc3)nn2)cc1 | 96.5% (inactive)
